Screening results: PubChem BioAssay, National Center for Advancing Translational Sciences (NCATS)
Most compounds without a hit are left out; they make up all but 2.7% or so of the library.
TrxR1 inh: inhibitors of rat thioredoxin reductase 1 | O89049 | Potency, µM (top dose mostly 114 µM), most hits filed as inhibitors | recombinant rTrxR1, NADPH fluorescence consumption, selenite substrate | 390,000 compounds, 1% hits | AID 588453; also: nearly all actives have a fitted effect of over 65% in size
Target sequence (O89049 whole entry, looked up): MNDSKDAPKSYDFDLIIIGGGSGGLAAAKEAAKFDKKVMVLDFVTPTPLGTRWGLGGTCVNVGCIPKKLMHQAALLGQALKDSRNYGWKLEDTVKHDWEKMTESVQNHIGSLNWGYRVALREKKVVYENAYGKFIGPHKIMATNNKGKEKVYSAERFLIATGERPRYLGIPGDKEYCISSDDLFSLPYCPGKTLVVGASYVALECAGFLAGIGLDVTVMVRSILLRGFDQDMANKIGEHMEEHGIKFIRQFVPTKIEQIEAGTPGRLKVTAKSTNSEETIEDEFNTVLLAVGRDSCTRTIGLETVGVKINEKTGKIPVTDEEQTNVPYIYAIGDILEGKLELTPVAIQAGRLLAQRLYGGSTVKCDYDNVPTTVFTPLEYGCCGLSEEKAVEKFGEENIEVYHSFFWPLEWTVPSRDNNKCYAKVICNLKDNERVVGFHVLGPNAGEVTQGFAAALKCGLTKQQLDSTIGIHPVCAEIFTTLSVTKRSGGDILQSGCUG
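Rat TrxR1 (90 nM in the dispensed reagent) was pre-reduced with 400 uM NADPH for 5 min at room temperature, then incubated with compound for 15 min. After 400 uM selenite was added, NADPH fluorescence (Ex 340/Em 450 nm) was followed for 8 min.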
GLP1R ag: GLP-1 receptor (human) agonism | P43220 | HEK293 GLP-1R CRE-luciferase, luminescence, 4-6 h; cells express a hypersensitive GLP-1R form | Potency, µM (titrated, usually from 45.6 µM), actives largely listed as activators | 380,000 compounds, 0.007% hits
GLP1R inv ag: inverse agonists of human GLP-1 receptor; HEK293 GLP-1R CRE-luciferase, luminescence, 24 h; GLP-1R form is constitutively active; Potency, µM (doses to about 38.3 µM), most hits filed as inhibitors; P43220; 410,000 compounds, 1.6% hits; also: nearly all actives have a fitted effect of over 55% in size
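Inverse agonists were sought by their lowering of basal cAMP reporter luciferase output in HEK293 cells stably carrying constitutively active human GLP-1R, after 24 h compound treatment.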
TrxR1 substrate: rat thioredoxin reductase 1 substrate activity; O89049; purified TrxR1 substrate turnover, NADPH consumption readout; Potency, µM (titrated, usually from 114 µM); 390,000 compounds, 0.01% hits; also: nearly all actives have a fitted effect of over 50% in size
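Rat TrxR1, dispensed at 90 nM, was prereduced with 400 uM NADPH (final) for 5 min at ~22 deg C, then incubated with compound 15 min before 400 uM selenite. A first-read NADPH fluorescence drop versus no-compound background flagged substrates.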
IDH1 R132H inh: human IDH1 R132H inhibition; 390,000 compounds, 0.093% hits; O75874; Potency, µM (doses to about 76.6 µM), most hits filed as inhibitors; IDH1-R132H enzyme, NADPH consumption, diaphorase/resazurin fluorescence; AID 602179; also: nearly all actives have a fitted effect of over 65% in size
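IDH1-R132H (0.5 ug/mL) preincubated 30 min with compound, then NADPH (0.016 mM) and alpha-KG (2 mM) added; 80 min at RT, pH 7.5. Remaining NADPH coupled via diaphorase/resazurin to fluorescence (540/590 nm); concentration-response curves normalized to no-enzyme control.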
GLP1R cytotox: cytotoxic in the GLP-1 receptor inverse agonist counter-screen | HEK293 cAMP-luciferase reporter cells, luminescence, 24 h | Potency, µM (top dose mostly 38.3 µM), actives largely listed as inhibitors | 410,000 compounds, 0.13% hits | AID 624418;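 also: loss of luciferase light is scored as toxicity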
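Seeding density was 200 cells/uL; after overnight-length (12 h) culture, 23 nL compounds went on for 24 h at 37 °C. Readout used a luciferase detection reagent, luminescence taken after 12 min at room temperature.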
Each line names hits and unclear results; the compound was inactive in the other large screens. Calls follow the shape of the dose curve; as a rule, active = well fitted curve in the direction sought with a large enough effect; inconclusive = small, poorly fitted or top-dose-only effect, or another doubt; inactive = no such curve, though single readings can be large; an effect the other way counts as inactive or inconclusive.

CN(C)CCCCCCCCCCC(=O)/C=N/O	GLP1R inv ag 10µM
O=C(Nc1ccc(F)cc1F)N1CCc2c(sc3c2CCCC3)C1c1ccc(F)cc1 (configuration not stated)	GLP1R inv ag inconclusive (no result: GLP1R ag)
CCOC(=O)C1=C(c2ccc(OC)cc2)OC(N)=C(C#N)C1c1cccnc1 (configuration not stated)	TrxR1 inh 79µM
N=c1c(S(=O)(=O)c2ccc(Br)cc2)cc2c(=O)n3ccccc3nc2n1C1CCCCC1	none
CCOc1ccccc1N(CC(=O)NCCSCc1ccco1)S(=O)(=O)c1ccccc1	TrxR1 inh 22µM, GLP1R inv ag inconclusive
O=C(C=C=Nc1ccccc1)C(=O)N=C=Cc1ccccc1	TrxR1 inh inconclusive, GLP1R inv ag inconclusive, GLP1R cytotox 13µM
CCCCOc1cccc(C(=O)Nc2cc3nn(-c4ccc(F)cc4)nc3cc2C)c1	none (no result: GLP1R ag)
O=C(COc1ccc(F)cc1)c1c(O)cc(O)cc1O	TrxR1 inh 7.1µM
Cc1ccc(OCc2nc(-c3ccc(C(=O)N4CCN(c5ccccc5F)CC4)cc3)oc2C)cc1	none (no result: GLP1R ag)
CCCCNC(=O)c1cccc2c(=O)c(C)c(-c3ccccc3)oc12	none
O=C(/C=C/c1ccccc1O)c1ccco1	GLP1R inv ag inconclusive, GLP1R cytotox inconclusive
C=CCn1c(SCC(=O)NCC2CCCO2)nc2scc(-c3ccco3)c2c1=O (configuration not stated)	none
Cc1c(/C=C(\C#N)C(=O)Nc2cccc(Cl)c2)c2ccccc2n1Cc1ccccc1Cl	none (no result: GLP1R ag)
COc1ccc(-c2[nH]c(-c3ccc(C)cc3)nc2SCC(=O)NC2CCCC2)cc1	GLP1R inv ag 10µM, GLP1R cytotox inconclusive
CCn1nc(NS(=O)(=O)c2ccc(F)cc2)c2cc3cccc(C)c3nc21	GLP1R inv ag 10µM
CCNC(=S)N1N=C2c3ccccc3CCC2C1c1ccc(F)cc1 (configuration not stated)	GLP1R inv ag 3.55µM, GLP1R cytotox inconclusive
CCOc1ccc2nc(NC(=O)c3nc(SC(C)C)ncc3Cl)sc2c1	none (no result: GLP1R ag)
Cc1cc(C)cc(N(C)S(=O)(=O)c2nnc(NC(=O)COc3ccc(Cl)cc3)s2)c1	none (no result: GLP1R ag)
Cc1ccc(O)c(N=Nc2nccs2)c1	GLP1R inv ag 7.1µM, GLP1R cytotox inconclusive
CCCCNC(=O)c1ccc(NS(=O)(=O)c2ccccc2)cc1	none
Cc1oc2ncnc(N3CCCCC3)c2c1C(=O)NCC1CCN(Cc2ccccc2F)CC1	GLP1R inv ag inconclusive (no result: GLP1R ag)
COc1ccc(CCNC(=O)C2(c3cccs3)CCOCC2)cc1	none (no result: GLP1R ag)
COc1ccc(C=O)cc1OS(=O)(=O)c1ccc(NC(C)=O)cc1	none
COc1cccc2cc(C(=O)C3=C(O)C(=O)N(c4cc(C)on4)C3c3cccs3)oc12 (configuration not stated)	TrxR1 inh 50µM, GLP1R inv ag inconclusive
CC1(C)Cc2cccc(C(=O)Nc3ccc(Cl)cc3)c2O1	GLP1R inv ag 11µM
COc1ccc(C2NCCc3c2[nH]c2ccccc32)cc1CN1CCc2cc(OC)c(OC)cc2C1C (configuration not stated)	GLP1R inv ag 8.9µM, GLP1R cytotox inconclusive
CCc1c(C#N)c(SCc2c(C)noc2C)nc2c1C(=O)CC(C)(C)C2	GLP1R inv ag 8.9µM
COc1cc(N(C)C)c(OC)cc1/C=C1\C=Cc2ccccc21	none (no result: GLP1R ag, GLP1R inv ag, IDH1 R132H inh, GLP1R cytotox)
Oc1ccc(Cl)cc1-c1cc(-c2ccco2)[nH]n1	GLP1R inv ag 10µM, GLP1R cytotox inconclusive
O=C1c2ccccc2-n2c1nc1ccccc1c2=O	none
COc1ccccc1-c1nn(-c2ccccc2)cc1C(=O)N1CCN(C(=O)c2ccco2)CC1	none
COc1ccc(C(=O)NCS(=O)(=O)c2ccc(C)cc2)cc1	TrxR1 inh 28.2µM
Cc1ccc(S(=O)(=O)N2CCN(c3nc(-c4ncccn4)nc4ccccc34)CC2)cc1	none (no result: GLP1R ag, GLP1R inv ag, IDH1 R132H inh, GLP1R cytotox)
O=C(CSc1nc2ccc(NC(=O)CSc3nnnn3-c3ccccc3)cc2s1)Nc1ccccc1	GLP1R inv ag inconclusive, GLP1R cytotox 10µM
CCOC(=O)Cc1ccc(NC(=O)N(Cc2ccc(CC)cc2)Cc2cn[nH]c2-c2ccc(OC)cc2)cc1	GLP1R inv ag inconclusive, GLP1R cytotox inconclusive (no result: GLP1R ag)
O=C(CC(Nc1ccc(F)cc1)C(=O)OCC(=O)c1cccs1)c1ccccc1 (configuration not stated)	TrxR1 inh 25µM
O=C(OCc1ccccc1)c1ccc(NCc2cc(O)ccc2O)cc1	GLP1R inv ag 7.1µM, GLP1R cytotox 5µM
CCOC(=O)N1CCN(C(=O)c2ccc(CSc3ccc(Cl)cc3)cc2)CC1	GLP1R inv ag inconclusive
O=S(=O)(c1ccc(Cl)cc1)c1nc(-c2ccccc2F)oc1NCc1ccccc1	none (no result: GLP1R ag)
Cc1ccc2[nH]c(=O)c(CN(Cc3ccc4c(c3)OCO4)Cc3nnnn3Cc3ccco3)cc2c1	none
O=C(O)Cc1c[nH]c2ccccc12	none
CCCN1CCc2c(sc(NC(=O)CCS(=O)(=O)c3ccccc3)c2C(=O)OC)C1	TrxR1 inh 50.1µM
COC(=O)c1cc(-c2ccc(C)o2)nc2ccccc12	TrxR1 inh 32µM
CCOC(=O)COn1c(=O)c(-c2ccco2)[n+]([O-])c2ccccc21	TrxR1 inh 8.91µM
CC1CN(N=Cc2ccc([N+](=O)[O-])o2)C(=N)O1 (configuration not stated)	TrxR1 inh 35µM
COCc1cc(C)nc2sc(C(=O)NN)c(-n3cccc3)c12	none
Cc1nc(SC2CC(=O)N(c3cc(Cl)cc(Cl)c3)C2=O)nc2c1CCCC2 (configuration not stated)	GLP1R inv ag inconclusive, GLP1R cytotox inconclusive
Cc1cccc(C)c1NC(=O)CSc1nc(-c2cccs2)cc(C(F)(F)F)n1	none
O=C1C=C(c2ccccc2)C(=O)N1Nc1ccccc1	TrxR1 inh 3.16µM, GLP1R cytotox inconclusive
CC(C)NC(=O)N1CC(c2ccccc2)C(c2ccc(Cl)cc2)=N1 (configuration not stated)	GLP1R inv ag 4µM
CCc1cnc2ccccc2c1/C=C/c1ccc(N(C)C)cc1	none (no result: GLP1R ag, GLP1R inv ag, IDH1 R132H inh, GLP1R cytotox)
CC(C)NC(=O)CCN1C(=O)c2ccccc2Sc2ncccc21	none
COCCNC(=S)N/N=C(\C)c1ccc(Cl)c(Cl)c1	GLP1R inv ag inconclusive
O=C(Cn1cc(S(=O)(=O)Cc2cccc(Cl)c2)c2ccccc21)NCCc1ccccc1	none (no result: GLP1R ag)
